Measurements: PubChem BioAssay (Tox21)
Inconclusive results are not listed. Activity calls are given as the source filed them. Unless noted, calls follow the shape of the dose curve; as a rule, active = well fitted curve in the direction sought with a large enough effect in the repeat runs; inconclusive = weak or mixed curves; inactive = no such curve, though single readings can be large; an effect the other way counts as inactive or inconclusive.

What was measured:
[1] = target: Nuclear receptor subfamily 1 group I member 3 (Homo sapiens) (UniProt Q14994); assay: qHTS assay to identify small molecule antagonists of the constitutive androstane receptor (CAR) signaling pathway (AID 1224838);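 also: HepG2 cells stably expressing hCAR with CYP2B6 luciferase reporter stimulated by CITCO; % is scaled to controls: 0 for no effect and ±100 for the full control effect; nearly all actives have a fitted effect of over 40% in size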
Procedure, shortened: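 Antagonist mode used CITCO at a final 50 nM to activate CAR in human hepatoma HepG2 cells carrying stable hCAR and a 2.2 kb CYP2B6 promoter-luciferase construct. Compounds were tested at 15 concentrations over 24 h, with luminescence as the end point.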

[2] = target: Nuclear receptor subfamily 1 group I member 3 (Homo sapiens) (UniProt Q14994); assay: qHTS assay to identify small molecule agonists of the constitutive androstane receptor (CAR) signaling pathway (AID 1224839); also: nearly all actives have a fitted effect of over 15% in size; also: potency is read from the fitted curve at half-maximal effect; as to activation: % is scaled to controls: 0 for no effect and ±100 for the full control effect
Procedure, shortened: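 Compounds tested at 15 concentrations on HepG2 cells stably harbouring hCAR and CYP2B6-2.2kb reporter constructs, co-treated with PK11195 (0.75 uM final), 24 h at 37 C; luminescent reporter signal quantified.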

[3] = qHTS assay to identify small molecule antagonists of the estrogen related receptor signaling pathway with the pleiotropic PPARgamma coactivator (PGC) from Tox21 10K library - cell viability counter screen (AID 1224840; active = well fitted cell-killing curve with a large enough effect in the repeat runs, not every such curve was filed as active; also: potency is read from the fitted curve at half-maximal effect; nearly all actives have a fitted effect of over 40% in size)
Procedure, shortened: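 Multiplexed viability counter screen in the PGC/ERR cell line: cells treated with DMSO-dissolved compounds for 17.5 hours at 37 C, then viability measured as CellTiter-Fluor fluorescence.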

[4] = qHTS assay to identify small molecule agonists of H2AX - cell viability counter screen (AID 1224847; calls by dose curve; also: nearly all actives have a fitted effect of over 30% in size; also: potency is read from the fitted curve at half-maximal effect)
Procedure, shortened: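 Compounds tested at 15 concentrations were incubated 3 hr at 37C with wild-type CHO-K1 cells; cellular ATP-based luminescence (CellTiter-Glo) indicated viability.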

[5] = A CellTox Green Cytotoxicity Assay to monitor cytotoxicity in HEK293 cells - 0 hour (AID 1224869); also: nearly all actives have a fitted effect of over 50% in size; also: potency is read from the fitted curve at half-maximal effect
Procedure, shortened: (§1)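 Cells (HEK293, 600/well) and dye reagent are dispensed together. After 5 h at 37 C, 23 nL compound is pinned in. Plates stay at 37 C for 40 h with fluorescence read at 0h, 8h, 16h, 24h, 32h and 40h.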

[6] = qHTS RealTime-Glo MT Cell Viability Assay in HepG2 cells - 40 hour (AID 1224870); also: % is scaled to controls: 0 for no effect and ±100 for the full control effect; nearly all actives have a fitted effect of over 50% in size
Procedure, shortened: (§2)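 HepG2 cells (600/well) mixed with RealTime-Glo MT reagent, settled 5 h at 37 C/5% CO2 before compound addition. Nonlytic NanoLuc luminescence from viable-cell prosubstrate reduction read repeatedly during 40 h treatment at 37 C.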

[7] = A CellTox Green Cytotoxicity Assay to monitor cytotoxicity in HEK293 cells - 40 hour (AID 1224871); also: nearly all actives have a fitted effect of over 45% in size; also: potency is read from the fitted curve at half-maximal effect
Procedure, shortened: as §1

[8] = qHTS RealTime-Glo MT Cell Viability Assay in HepG2 cells - 8 hour (AID 1224873); also: % is scaled to controls: 0 for no effect and ±100 for the full control effect; nearly all actives have a fitted effect of over 55% in size
Procedure, shortened: as §2

[9] = qHTS assay to identify small molecule antagonists of the estrogen related receptor signaling pathway with the pleiotropic PPARgamma coactivator (PGC) from Tox21 10K library (AID 1224841; call rule not given here; also: % is scaled to controls: 0 for no effect and ±100 for the full control effect; actives are mostly falling curves and most rising ones were filed inactive; nearly all actives have a fitted effect of over 50% in size)
Procedure, shortened: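 Steps: plate 2,000 PGC/ERR cells per well; incubate 6 h at 37 C with 5% CO2; transfer compounds from DMSO stocks by pin tool; incubate 18 h at 37 C; add One-Glo; measure luminescence 30 min later.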

[10] = qHTS assay to identify small molecule agonists of the estrogen related receptor signaling pathway with the pleiotropic PPARgamma coactivator (PGC) from Tox21 10K library (AID 1224842); also: % is scaled to controls: 0 for no effect and ±100 for the full control effect; nearly all actives have a fitted effect of over 15% in size
Procedure, shortened: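 PGC/ERR reporter cell line, 2,000 cells per well, incubated 6 h at 37 C before 23 nL compound in DMSO was added. After 18 h at 37 C, One-Glo luminescence read following 30 min at room temperature.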

[11] = target: Thyrotropin receptor (Homo sapiens) (UniProt P16473); assay: qHTS assay to identify small molecule agonists of the thyroid stimulating hormone receptor (TSHR) signaling pathway (AID 1224843; calls by dose curve; also: % is scaled to controls: 0 for no effect and ±100 for the full control effect; nearly all actives have a fitted effect of over 45% in size)
Procedure, shortened: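 HEK293/TSHR, 800 cells/well; cpd 30 min RT; add cAMP-d2 + anti-cAMP-cryptate, 1 h RT; fluorescence read on plate reader. 15-pt titration, n=3.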

[12] = qHTS assay to identify small molecule agonists of the hypoxia (HIF-1) signaling pathway - cell viability counter screen (AID 1224844; calls by dose curve; also: nearly all actives have a fitted effect of over 50% in size; also: potency is read from the fitted curve at half-maximal effect; as to activity change, negative = cytotoxicity: % is scaled to controls: 0 for no effect and ±100 for the full control effect)
Procedure, shortened: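 Cytotoxicity was measured in parallel with the HRE-driven beta-lactamase readout: after 17 hrs of compound exposure at 37C, HRE-bla ME-180 cells received CellTiter-Glo and luminescence was recorded 30 min later.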

[13] = qHTS assay to identify small molecule agonists of H2AX (AID 1224845; active = well fitted activation curve with a large enough effect in the signal ratio in the repeat runs, not every such curve was filed as active; the % refers to the signal ratio; also: % is scaled to controls: 0 for no effect and ±100 for the full control effect)
Procedure, shortened: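 Wild-type CHO-K1 cells, plated overnight, exposed 3hr at 37C to 15 concentrations (0.76% DMSO final). Lysed, then HTRF anti-pH2AX (S139) cryptate and anti-H2AX-d2 antibodies, 24 hr room temperature; 665/620 nm emission read.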

[14] = qHTS assay to identify small molecule agonists of the hypoxia (HIF-1) signaling pathway (AID 1224846; active = well fitted activation curve with a large enough effect in the signal ratio in the repeat runs, not every such curve was filed as active; the % refers to the signal ratio; also: % is scaled to controls: 0 for no effect and ±100 for the full control effect)
Procedure, shortened: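 Compounds from the Tox21 10K library, dissolved in DMSO, are tested for induction of a hypoxia response element–controlled beta-lactamase reporter in ME-180 cells. Exposure lasts 17 hrs at 37C after a 5 hr settling period, followed by CCF4-AM FRET substrate.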

[15] = qHTS assay to identify small molecule antagonists of the estrogen related receptor (ERR) signaling pathway from Tox21 library (AID 1224848)
Procedure, shortened: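 Compounds dissolved in DMSO are pin-transferred onto ERR reporter cells (2,000 per well) that have settled for 6 h at 37 C. Plates then incubate 18 h at 37 C before ONE-Glo luciferase reagent and a luminescence read 30 min later.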

[16] = qHTS assay to identify small molecule agonists of the estrogen related receptor (ERR) signaling pathway from Tox21 library (AID 1224849; calls by dose curve; also: % is scaled to controls: 0 for no effect and ±100 for the full control effect; nearly all actives have a fitted effect of over 15% in size); details: ERR reporter cell line, ONE-Glo luciferase, 18 h; at 92.4 µM (top of the series) unless noted
Procedure, shortened: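 Cells carrying the ERR reporter were plated and allowed to settle for 6 h, exposed to library compounds for 18 h at 37 C, then lysed with ONE-Glo and luminescence measured.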

[17] = qHTS RealTime-Glo MT Cell Viability Assay in HepG2 cells - 24 hour (AID 1224867); also: nearly all actives have a fitted effect of over 50% in size; also: potency is read from the fitted curve at half-maximal effect
Procedure, shortened: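 Compound treatment began 5 h after plating HepG2 cells (600/well) with NanoLuc luciferase and prosubstrate. Plates stayed at 37 C for 40 h; luminescence was captured at six time points, 0 h through 40 h.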

[18] = qHTS RealTime-Glo MT Cell Viability Assay in HEK293 cells - 32 hour (AID 1224868)
Procedure, shortened: (§3)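 Quantitative high-throughput screen of the Tox21 10K library in HEK293: cells and RealTime-Glo reagents plated together, compound added at 5 h, luminescence monitored through 40 h at 37 C.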

[19] = qHTS RealTime-Glo MT Cell Viability Assay in HEK293 cells - 16 hour (AID 1224872)
Procedure, shortened: as §3

[20] = qHTS RealTime-Glo MT Cell Viability Assay in HEK293 cells - 40 hour (AID 1224874); details: RealTime-Glo luminescence; max response: active compounds read low
Procedure, shortened: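 Real-time viability in HEK293: signal arises when living cells convert a prosubstrate for NanoLuc in the medium, so luminescence tracks viable cell number. Compound (23 nL, DMSO) added 5 h post-seeding; kinetic reads at 0–40 h, 37 C.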

Thyrotropin receptor (Homo sapiens), sequence (P16473 whole entry, looked up): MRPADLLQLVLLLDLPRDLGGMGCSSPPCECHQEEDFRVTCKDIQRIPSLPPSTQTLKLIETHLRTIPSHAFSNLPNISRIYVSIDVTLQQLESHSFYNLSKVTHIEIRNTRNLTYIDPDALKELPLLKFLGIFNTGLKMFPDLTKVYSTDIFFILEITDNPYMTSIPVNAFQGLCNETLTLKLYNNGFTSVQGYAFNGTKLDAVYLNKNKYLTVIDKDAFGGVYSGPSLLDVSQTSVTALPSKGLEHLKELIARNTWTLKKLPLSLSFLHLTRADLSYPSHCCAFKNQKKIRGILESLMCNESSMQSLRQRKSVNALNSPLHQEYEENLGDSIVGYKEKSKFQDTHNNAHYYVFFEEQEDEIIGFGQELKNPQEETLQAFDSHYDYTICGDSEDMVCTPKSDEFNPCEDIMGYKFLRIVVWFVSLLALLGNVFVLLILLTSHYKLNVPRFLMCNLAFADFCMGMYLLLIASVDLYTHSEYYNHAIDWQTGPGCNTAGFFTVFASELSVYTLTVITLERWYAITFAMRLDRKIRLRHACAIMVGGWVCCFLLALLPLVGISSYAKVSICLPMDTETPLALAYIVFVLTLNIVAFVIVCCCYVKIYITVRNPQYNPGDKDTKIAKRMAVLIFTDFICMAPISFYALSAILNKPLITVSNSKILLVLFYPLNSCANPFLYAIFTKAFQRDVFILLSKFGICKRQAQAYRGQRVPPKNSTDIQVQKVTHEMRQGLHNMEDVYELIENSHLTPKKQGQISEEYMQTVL
Nuclear receptor subfamily 1 group I member 3 (Homo sapiens), sequence (Q14994 whole entry, looked up): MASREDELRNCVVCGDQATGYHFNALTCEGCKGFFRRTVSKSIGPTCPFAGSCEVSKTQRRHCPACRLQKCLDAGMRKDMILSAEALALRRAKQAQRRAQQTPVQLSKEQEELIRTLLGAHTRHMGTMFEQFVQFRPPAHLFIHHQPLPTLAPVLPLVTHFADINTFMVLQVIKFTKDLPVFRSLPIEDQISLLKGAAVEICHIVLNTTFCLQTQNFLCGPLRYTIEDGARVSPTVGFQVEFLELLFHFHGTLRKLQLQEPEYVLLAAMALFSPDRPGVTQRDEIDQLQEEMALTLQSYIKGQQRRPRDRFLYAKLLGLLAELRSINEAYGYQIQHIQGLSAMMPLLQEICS

CCN(CC)c1ccc2c(c1)Oc1cc(N(CC)CC)ccc1C21OC(=O)c2ccccc21
inactive: Potency [1] | Potency [2] | Potency [6] | Potency [8]
active: Potency [3] 8.41 µM | Potency [4] 15.6 µM | Potency [5] 19 µM | Potency [7] 16.9 µM

O=C(O)C[C@H](O)C[C@H](O)/C=C/c1c(C2CC2)nc2ccccc2c1-c1ccc(F)cc1
active: activity change, positive = activation [16] 31.2% [at 19 µM]
inactive: activity, negative = inhibition [1] -27.1% [at 19 µM] | activation [2] -6.78% [at 19 µM] | activity, negative = inhibition [9] 10.6% [at 19 µM] | activation [10] -0.0293% [at 19 µM] | activation [11] -24.9% [at 19 µM] | activity change, negative = cytotoxicity [12] -17.5% [at 15.8 µM] | activation (H2AX phosphorylation) [13] -2.12% [at 31.6 µM] | activation [14] 0.144% [at 15.8 µM] | activity change, negative = cytotoxicity [4] -0.332% [at 31.6 µM] | activity, negative = inhibition [15] 60.7% [at 19 µM] | activity change, negative = cytotoxicity [17] -20.3% [at 15.8 µM] | activity change, negative = cytotoxic [18] -6.08% [at 15.8 µM] | cytotoxicity [5] -2.87% [at 15.8 µM] | activity change, negative = cytotoxic [6] -27.7% [at 15.8 µM] | cytotoxicity increase [7] 1.42% [at 15.8 µM] | activity change, negative = cytotoxicity [19] 7.11% [at 15.8 µM] | viability change, negative = cytotoxic [8] 4.17% [at 15.8 µM] | max response [20] -20.4%

CN1CCN(CCCN2c3ccccc3Sc3ccc(Cl)cc32)CC1
inactive: Potency [1] | Potency [2] | Potency [11] | Potency [5] | Potency [8]
active: Potency [12] 21.3 µM | Potency [17] 21.3 µM

C=Cc1ccc(O)c(OC)c1
inactive: Potency [1] | Potency [2] | Potency [11] | Potency [12] | Potency [14] | Potency [4] | Potency [18] | Potency [5] | Potency [6] | Potency [7] | Potency [19] | Potency [8] | max response [20] 2.13%

COc1ccc(OC)c(N=Nc2c(O)ccc3ccccc23)c1
inactive: Potency [1] | Potency [11] | Potency [13] | Potency [15] | activity change, positive = activation [16] -14.1% | Potency [17] | Potency [6] | Potency [7]
active: Potency [2] 12.2 µM | Potency [12] 38.9 µM | Potency [4] 40.1 µM

C=CC(C)(C)O
inactive: Potency [1] | Potency [2] | Potency [12] | Potency [13] | Potency [14] | Potency [4] | Potency [17] | Potency [18] | Potency [5] | Potency [6] | Potency [7] | Potency [19] | max response [20] 6.97%

O=c1cc[nH]cc1
inactive: Potency [1] | Potency [2] | Potency [11] | Potency [12] | Potency [13] | Potency [14] | Potency [4] | Potency [17] | Potency [18] | Potency [5] | Potency [6] | Potency [19] | Potency [8] | max response [20] 1.32%

Cc1ccc(N=Nc2c(O)ccc3ccccc23)c(C)c1
active: Potency [2] 8.41 µM | Potency [12] 21.3 µM
inactive: Potency [1] | Potency [11] | Potency [13] | Potency [14] | Potency [4] | Potency [17] | Potency [18] | Potency [5] | Potency [6] | Potency [7] | max response [20] -8.3%

Cc1cccc(C)c1C
inactive: Potency [1] | Potency [2] | Potency [11] | Potency [12] | Potency [13] | Potency [4] | Potency [17] | Potency [18] | Potency [5] | Potency [6] | Potency [7] | Potency [19] | Potency [8] | max response [20] 4%
